The record followed here is PubChem BioAssay (NCATS).

The target in test [1] is Cellular tumor antigen p53 (Homo sapiens) (UniProt P04637). Description: Primary qHTS for small molecule compounds that upregulate eGFP-tagged delta133p53alpha (in N-terminal) cells. (AID 2060322). Also: nearly all actives have a fitted effect of over 75% in size. Also: potency is read from the fitted curve at half-maximal effect.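 As to activation: cells pre-induced with doxycycline then dosed without doxycycline; series mostly up to about 56 µM; 0% = DMSO vehicle and 100% = reference activator.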 Particulars: NCI-H358 eGFP-delta133p53alpha fluorescence, 24 h; activation: active compounds read high. The essentials:
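NCI-H358 cells pre-induced 24 h with 10 ng/ml doxycycline for eGFP-delta133p53alpha, plated dox-free and exposed 24 h at 37C to titrated compounds. Fixed, Hoechst-stained; gated GFP peak intensity by laser scanning cytometry, normalized to DMSO (0%) and 57.5 uM 5-azacytidine (100%).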

For test [2], the target named is Aldehyde dehydrogenase, mitochondrial (Homo sapiens) (UniProt P05091). As to the kind of experiment: qHTS for Inhibitors of the Aldehyde Dehydrogenase Family (ALDH2) Primary screen (AID 2061308).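 Also: plate controls were vehicle for no effect and reference inhibitor for full effect; nearly all actives have a fitted effect of over 55% in size.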 Background: qHTS replaces the single test concentration by a dilution series.
Test [3] in a line: BET inhibitor-based combinations targeting novel dependencies in MECOM-rearranged (r) AML: SET-2 cell line (AID 2202231). Also: potency is read from the fitted curve at half-maximal effect; nearly all actives have a fitted effect of over 35% in size. Particulars: SET-2 AML cells viability, CellTiter-Glo luminescence, 48 h; viability: active compounds read low, concentration not given here. A digest of the protocol:
(§1)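 Luminescent ATP readout (CellTiter-Glo) after 48 hr drug exposure gives viability. Curves span 11 concentrations and are normalized to DMSO and empty wells. Activity is reported as area under the curve and its Z-transform within each cell line.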
(In ATP-based viability assays light output follows the ATP content of the culture.)

A short description of test [4]: BET inhibitor-based combinations targeting novel dependencies in MECOM-rearranged (r) AML: OCI-AML3 cell line (AID 2202232). Also: potency is read from the fitted curve at half-maximal effect; nearly all actives have a fitted effect of over 35% in size. Particulars: Potency: OCI-AML3 viability. The essentials: as §1
A short description of test [5]: BET inhibitor-based combinations targeting novel dependencies in MECOM-rearranged (r) AML: MV-4-11 cell line (AID 2202233). Also: potency is read from the fitted curve at half-maximal effect; nearly all actives have a fitted effect of over 45% in size. A digest of the protocol:
(§2)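 Luminescent ATP readout (CellTiter-Glo, 15 min at room temperature) after 48 hr drug exposure gave viability. Dose-response curves, normalized to DMSO and empty-well controls, were summarized as area under the curve and its mean-centred Z-score.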

Test [6] in a line: BET inhibitor-based combinations targeting novel dependencies in MECOM-rearranged (r) AML: HNT-34 cell line (AID 2202234). Also: potency is read from the fitted curve at half-maximal effect; nearly all actives have a fitted effect of over 35% in size. The essentials:
as §2

Test [7] can be described thus: BET inhibitor-based combinations targeting novel dependencies in MECOM-rearranged (r) AML: UCSD-AML1 cell line (AID 2202235). Also: potency is read from the fitted curve at half-maximal effect; nearly all actives have a fitted effect of over 40% in size. The essentials: as §2
Test [8] in a line: BET inhibitor-based combinations targeting novel dependencies in MECOM-rearranged (r) AML: AML-191 cell line (AID 2202236; also: potency is read from the fitted curve at half-maximal effect; nearly all actives have a fitted effect of over 35% in size). A digest of the protocol:
as §1

The nature of test [9]: BET inhibitor-based combinations targeting novel dependencies in MECOM-rearranged (r) AML: AML-194 cell line (AID 2202237; also: potency is read from the fitted curve at half-maximal effect; nearly all actives have a fitted effect of over 40% in size). The essentials:
as §1

The target of test [10] is Retinaldehyde dehydrogenase 3 (Homo sapiens) (UniProt P47895). As to the kind of experiment: qHTS for Inhibitors of the Aldehyde Dehydrogenase Family (ALDH1A3) Primary screen (AID 2061315).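 Also: plate controls were DMSO vehicle for no effect and reference inhibitor for full effect.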
The nature of test [11]: qHTS for Inhibitors of the Aldehyde Dehydrogenase Family (ALDH1A2, ALDH1A3, ALDH2, ALDH3A1) (AID 2061307). Also: test system not described further here; potency is read from the fitted curve at half-maximal effect; nearly all actives have a fitted effect of over 50% in size.
Test [12] concerns the target Retinaldehyde dehydrogenase 3 (Homo sapiens) (UniProt P47895). As to the kind of experiment: qHTS for Inhibitors of the Aldehyde Dehydrogenase Family (ALDH1A3) Confirmatory screens (AID 2061311). Also: potency is read from the fitted curve at half-maximal effect; nearly all actives have a fitted effect of over 60% in size.
Test [13] addresses Retinal dehydrogenase 2 (Homo sapiens) (UniProt O94788). As to the kind of experiment: qHTS for Inhibitors of the Aldehyde Dehydrogenase Family (ALDH1A2) Confirmation screens (AID 2061314). Also: potency is read from the fitted curve at half-maximal effect; nearly all actives have a fitted effect of over 65% in size.
Test [14] concerns the target Aldehyde dehydrogenase 1A1 (Homo sapiens) (UniProt P00352). Description: qHTS for Inhibitors of the Aldehyde Dehydrogenase Family (ALDH1A1) Confirmatory screens (AID 2061316). Also: potency is read from the fitted curve at half-maximal effect; nearly all actives have a fitted effect of over 65% in size.
For test [15], the target named is Aldehyde dehydrogenase, mitochondrial (Homo sapiens) (UniProt P05091). As to the kind of experiment: qHTS for Inhibitors of the Aldehyde Dehydrogenase Family (ALDH2) Validation screens (AID 2061302; active = well fitted inhibition curve with a large enough effect; title and protocol of this record describe different tests;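 also: plate controls were DMSO vehicle for no effect and maximal DPI positive control response for full effect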).
The target of test [16] is Cellular tumor antigen p53 (Homo sapiens) (UniProt P04637). As to the kind of experiment: Primary qHTS for small molecule compounds that upregulate eGFP-tagged delta133p53alpha (in C-terminal) cells. (AID 2060324).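 Also: 0% = DMSO wells and 100% = 57.5 µM 5-azacytidine.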 The essentials: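 Doxycycline (100 ng/ml, 24 h) first induced the eGFP fusion in NCI-H358 C-terminal-tag cells. Washed-out cells then received titrated compounds for 24 h at 37 °C before paraformaldehyde fixation, Hoechst staining and cytometric GFP quantification.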

Records with an inconclusive call do not appear. More than one record can exist for a structure, and the calls need not agree. Unmarked numbers belong to inactive results. Active and inactive are the calls of the source. Unless noted, calls follow the shape of the dose curve; as a rule, active = well fitted curve in the direction sought with a large enough effect; inconclusive = small, poorly fitted or top-dose-only effect, or another doubt; inactive = no such curve, though single readings can be large; an effect the other way counts as inactive or inconclusive.

Cellular tumor antigen p53 (Homo sapiens), sequence (P04637 whole entry, looked up, the tested form may be a part): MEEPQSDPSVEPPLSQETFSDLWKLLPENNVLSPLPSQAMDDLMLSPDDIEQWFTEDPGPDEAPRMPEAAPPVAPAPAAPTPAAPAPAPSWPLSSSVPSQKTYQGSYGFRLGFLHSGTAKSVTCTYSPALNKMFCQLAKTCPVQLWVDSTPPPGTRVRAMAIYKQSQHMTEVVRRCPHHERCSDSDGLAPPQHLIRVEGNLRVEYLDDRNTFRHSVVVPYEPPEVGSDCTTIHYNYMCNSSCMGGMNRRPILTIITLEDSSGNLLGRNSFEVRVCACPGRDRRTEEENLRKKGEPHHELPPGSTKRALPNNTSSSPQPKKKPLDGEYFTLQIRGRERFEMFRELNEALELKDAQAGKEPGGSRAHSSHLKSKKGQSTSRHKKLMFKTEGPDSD

In the case of `CC(C)n1nc(-c2cc3cc(O)ccc3[nH]2)c2c(N)ncnc21`, the Potency in test [1] was 21.3 µM (active); in [3], 2.09 µM (active); in [4] it was 1.86 µM (active); in test [5], 0.417 µM (active); in [6] it was 0.372 µM (active); in [7] it was 0.332 µM (active). For the same compound, the Potency in [8] was 0.934 µM (active); in test [9], 0.417 µM (active). In addition, the activation in test [1] is 17.6%. Moreover, the Potency entry in test [2] is “inactive”.

As to `COc1cc(N2CCC(N(C)C)CC2)ccc1Nc1ncc(Cl)c(Nc2ccccc2P(C)(C)=O)n1`, the Potency in test [1] was 2.69 µM (active); in [3], 6.61 µM (active); in test [4], 7.42 µM (active); in [5], 0.0934 µM (active); in test [6], 2.63 µM (active); in test [8], 9.34 µM (active). Also, in test [9], the Potency was 7.42 µM (active). The activation in [1] was -5.31%. Further, the Potency entry in test [2] and in test [10] was “inactive” each time.

With `CN1CCc2c(c3ccccc3n2Cc2ccc(C(=O)NO)cc2)C1`, the Potency in [1] is 34.3 µM (active); in test [3], 20.9 µM (active); in test [4], 20.9 µM (active); in test [5], 20.9 µM (active); in [6] it was 9.34 µM (active); in [9] it was 23.5 µM (active). The activation in test [1] was 77.5%. Moreover, the Potency result in test [2] and in test [10] was “inactive” each time.

Regarding `Cc1coc2c1C(=O)C(=O)c1c-2ccc2c(C)cccc12`, the Potency in test [1] was 13.5 µM (active); in test [11], 4.49 µM (active); in test [12], 12.7 µM (active); in test [13], 11.3 µM (active); in test [14] it was 3.57 µM (active). Besides, the activation in [1] is 9.22%.

Take `COc1cc2nc(N3CCCN(C)CC3)nc(NC3CCN(Cc4ccccc4)CC3)c2cc1OC`: the Potency in test [1] is 30.6 µM (active); in test [3] it was 18.6 µM (active); in test [4], 8.33 µM (active); in [5], 6.61 µM (active); in [6] it was 7.42 µM (active); in [7] it was 6.61 µM (active). The Potency in [8] was 14.8 µM (active); in test [9], 10.5 µM (active). Besides, in test [1], the activation was -2.51%. Further, the Potency result in test [15] is “inactive”.

Regarding `Nc1c(S(=O)(=O)O)cc(Nc2ccc(Nc3nc(Cl)nc(Nc4ccc(S(=O)(=O)O)cc4)n3)c(S(=O)(=O)O)c2)c2c1C(=O)c1ccccc1C2=O`, the activation in [1] was -2.44%. Besides, the Potency result in test [16] and in [15] was “inactive” throughout.
